High-throughput results as filed in PubChem.
Rows were chosen to be rich in hits. Some 4.4% of all compounds tested hit in one or more screens of this group.
SKKanGAS inh = S. pyogenes SKKanGAS growth inhibitors in kanamycin, primary screen, streptokinase expression inhibitor project, SKKanGAS strain, BacTiter-Glo luminescence. 6 h. 300,000 compounds, 1.3% hits. inhibition, % at 7.5 µM;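 active = mean replicate score, as percent of positive control median, at least 50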;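 also: strain carries kanamycin resistance gene driven by streptokinase promoter and grows in 40 µg/ml kanamycin; loss of luminescence reflects streptokinase promoter inhibition or plain growth inhibition; 0% = median of DMSO wells and 100% = positive control at its reference dose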
PfHsp90 yeast 2 = growth inhibition of PfHsp90-expressing yeast, primary screen, antimalarial PfHsp90 inhibitor project, S. cerevisiae, BacTiter-Glo luminescence, single point, set 2. 310,000 compounds, 0.32% hits. BacTiter-Glo ATP, 48 h; yeast lacking PDR1 and PDR3 efflux regulators. inhibition, % at 9.4 µM. AID 504621, 2011;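 active = every replicate shows inhibition above about 80%, whatever the replicate mean, limit read from the data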;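 also: 0% = DMSO neutral controls and 100% = 20 µM radicicol positive controls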
tim23-1 inh = growth inhibitors of tim23-1 mutant yeast, primary screen, luminescence, uHTS; S. cerevisiae tim23-1 growth, BacTiter-Glo luminescence, 24 h; inhibition, % at 20 µM; 330,000 compounds, 1.3% hits;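 active = growth inhibition of the mutant yeast at or above 50%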;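 also: temperature-sensitive mutant grown at 25 °C; plate controls were DMSO-treated mutant yeast for no effect and medium wells lacking yeast for full effect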
tim10-1 inh = growth inhibitors of tim10-1 mutant yeast, primary screen, luminescence, uHTS | S. cerevisiae tim10-1 ts strain growth, BacTiter-Glo, 24 h | inhibition, % at 20 µM | 330,000 compounds, 2.2% hits;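 active = inhibition of at least 40%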;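 also: mutant grown at 25 °C; 0% = DMSO wells with yeast and 100% = wells holding no yeast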
TIM10 inh = growth inhibitors of isogenic TIM10 control yeast, primary screen, counter-screen for tim10-1 yeast inhibitor project, luminescence, uHTS | S. cerevisiae TIM10 strain growth, BacTiter-Glo luminescence, 24 h | inhibition, % at 10 µM | 330,000 compounds, 1.4% hits | AID 463195, 2010;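 active = inhibition of 40% or more at the single tested concentration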;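 also: wild-type TIM10 isogenic control strain grown at permissive 25 °C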
tim10-1 confirm = growth inhibitors of tim10-1 mutant yeast, confirmation, single concentration, luminescence, S. cerevisiae. shares compounds with tim10-1 inh. S. cerevisiae tim10-1 ts strain growth, BacTiter-Glo, 24 h. 7,400 compounds, 56% hits. inhibition, % at 20 µM;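 active = inhibition of yeast growth at or above a set limit in either of two repeat tests at 20 µM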;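 also: tim10-1 mutant grown at permissive 25 °C to find synthetic lethal compounds; 0% = DMSO yeast wells and 100% = medium wells without yeast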
tim10 confirm = growth inhibitors of wild-type TIM10 yeast, confirmation, counter-screen for tim10-1 synthetic lethality project, single concentration, luminescence, S. cerevisiae | shares compounds with TIM10 inh | S. cerevisiae tim10 strain growth, BacTiter-Glo luminescence, 24 h | inhibition, % at 10 µM | 4,600 compounds, 63% hits;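 active = inhibition of yeast growth at or above a set limit in either of two replicates at 10 µM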;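 also: this counterscreen used the strain with wild-type TIM10; 0% = yeast with DMSO and 100% = medium wells lacking yeast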
tim23-1 confirm = tim23-1 mutant yeast growth inhibitors, confirmation, luminescence, single concentration; S. cerevisiae tim23-1 growth, BacTiter-Glo luminescence, 24 h; 4,400 compounds, 83% hits; shares compounds with tim23-1 inh; inhibition, % at 20 µM; AID 463218, 2010;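 active = inhibition above about 39% in either of two replicate wells at 20 µM, limit read from the data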;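 also: temperature-sensitive tim23-1 mutant grown at 25 °C; 0% = DMSO wells with yeast and 100% = medium wells without yeast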
* hit, by the source's call; ? = inconclusive; / = not tested or not shown.

SMILES	SKKanGAS inh	PfHsp90 yeast 2	tim23-1 inh	tim10-1 inh	TIM10 inh	tim10-1 confirm	tim10 confirm	tim23-1 confirm
Cc1ccc2c(c1)c1ccc3c(c1n2C)C(=O)C=CC3=O	/	?	73*	63*	63*	56*	94*	42*
COc1ccc(CC(=O)OCC(=O)Nc2c(C)n(C)n(-c3ccccc3)c2=O)cc1OC	/	4	5	5	-5	/	/	/
CC(=O)NC(CC(=O)Nc1ccc(S(=O)(=O)NC2=NCCCCC2)cc1)c1ccccc1 (stereo unspecified)	/	-50	-13	-8	-8	/	/	/
Cc1ccc(SCc2[nH]nc3c2C(c2ccco2)C(C#N)=C(N)O3)cc1 (stereo unspecified)	23	-8	68*	71*	38	55*	/	50*
COc1ccc(OCc2cc(C(=O)NC(C)Cn3cncn3)no2)c(Cl)c1 (stereo unspecified)	-8	8	-9	2	-3	/	/	/
CC(=O)Oc1c(Cl)c(N2CCOCC2)c(OC(C)=O)c2ccccc12	6	-12	53*	49*	39	41*	/	41*
Cc1nc2ccccc2c2c(N)c3ccccc3n12	1	35	53*	41*	77*	47*	29	55*
Cc1ccc2c(c1)C(=O)C(=O)N2CCCOc1ccccc1C	-12	-13	22	10	18	/	/	/
Cc1nn(-c2ccccc2)c(Cl)c1/C=C(\C#N)C(=O)NC(C)C	-3	-10	73*	56*	53*	72*	56*	60*
O=C(NCC(c1ccco1)N1CCCC1)c1ccc(Cl)c(S(=O)(=O)N2CCc3ccccc32)c1 (stereo unspecified)	/	/	20	7	8	/	/	/
Cc1ccc(-c2csc(N3C(=N)SCC3=O)n2)cc1	6	/	-10	12	9	/	/	/
CCCC(=O)Nn1cnc2c(c1=O)C1(CCCCC1)Cc1ccccc1-2	1	-8	53*	41*	52*	44*	40*	52*
CN1c2ccccc2C(C)(C)C12C=Cc1cc(O)ccc1O2 (stereo unspecified)	6	/	55*	52*	43*	41*	42*	52*
COc1ccc(-[n+]2c(C)cc(/C=C3\Sc4ccccc4N3C)cc2C)cc1	40	-28	82*	77*	66*	76*	67*	84*
CC1CC(C)CN(C(=O)CN2C(=O)NC3(CCCCCC3)C2=O)C1 (stereo unspecified)	/	/	9	6	-11	/	/	/
O=C(Nc1cccc(Br)c1)c1ccc(CN2CCc3ccccc3C2)cc1	11	0	63*	44*	44*	31*	38*	74*
O=C(N/N=C/c1ccsc1)c1cc2ccccc2o1	1	-8	56*	46*	55*	-4	48*	67*
COc1ccc(N2C(=O)C(Cl)=C(Oc3cccc(OC)c3)C2=O)cc1	/	2	53*	72*	75*	57*	82*	4
N#C/C(=C\c1ccc(Cl)c([N+](=O)[O-])c1)c1ccccn1	-2	-24	60*	54*	64*	66*	73*	69*
CCCCC[C@@H]1C=C(C(=O)O)[C@H](c2ccc(F)cc2)N1S(=O)(=O)c1ccc(C)cc1	/	18	9	14	15	/	/	/
CC1CC(C)(C)N2C(=O)C3(Nc4ccccc4S3)c3cccc1c32 (stereo unspecified)	14	19	58*	61*	47*	54*	61*	62*
O=C(Cc1ccccc1)c1ccc(O)cc1O	/	4	/	/	/	/	/	/
Cc1ccc(O)c(NC(=O)C2CC(c3c(F)cccc3Cl)=NO2)c1 (stereo unspecified)	9	-31	54*	44*	25	26	/	60*
N#C/C(=C\c1ccco1)Sc1nc2ccccc2s1	12	21	58*	50*	56*	58*	44*	51*
O=C(CCCN1C(=O)c2ccccc2C1=O)NCc1ccc(F)cc1	5	2	3	16	2	/	/	/
SMILES	SKKanGAS inh	PfHsp90 yeast 2	tim23-1 inh	tim10-1 inh	TIM10 inh	tim10-1 confirm	tim10 confirm	tim23-1 confirm
Cc1cccc(NC(=O)/C(C#N)=C/c2ccccc2Cl)n1	1	23	71*	52*	42*	25	32*	62*
CCc1ccccc1NC(=O)CN1CCN(CC(=O)Nc2ccc3c(c2)OC2(CCCCC2)O3)CC1	/	-12	/	/	/	/	/	/
NC(=S)N/N=C/c1ccc(-c2cc(Cl)ccc2Cl)o1	-2	-106	54*	44*	45*	18	39*	62*
Cc1cc2n(n1)SC(Nc1cc(Cl)ccc1Cl)N2 (stereo unspecified)	-9	-9	55*	47*	48*	35*	45*	37*
CCSc1ncc(/C=N/Nc2ccc(Cl)cc2)n1C	4	/	70*	46*	-29	6	/	63*
O=C(Nc1cc(C(F)(F)F)ccc1-n1cncn1)c1ccc([N+](=O)[O-])o1	41	-36	54*	73*	47*	64*	57*	-16
Cc1cc(C(=O)N/N=C/c2c(C)[nH]n(-c3ccccc3)c2=O)n[nH]1	13	26	10	15	3	/	/	/
O=C(c1ccc(-c2ccc([N+](=O)[O-])cc2)o1)N1CCCCCCC1	/	-55	76*	59*	63*	55*	69*	53*
COc1ccc(CCNC(=O)COC(=O)c2cc(Cl)nc(Cl)c2)cc1	/	/	12	8	6	/	/	/
CCN(CC)c1ccc2nc3ccc(N)cc3[n+](-c3ccccc3)c2c1	/	59	59*	57*	36	43*	/	57*
O=C(Nc1ccc(N2CCCCC2)cc1)c1ccc([N+](=O)[O-])o1	13	4	74*	59*	45*	47*	38*	70*
O=S(=O)(Cc1ccccc1)Cc1cnc(Cl)s1	2	6	-5	18	-9	/	/	/
COc1cc(/C=C2\COC/C(=C\c3ccc(O)c(OC)c3)C2=O)ccc1O	16	-4	69*	71*	67*	68*	61*	82*
COc1cccc(CN(C)C(=O)COc2cccc3c2OC(C)(C)C3)c1OC	/	10	/	/	/	/	/	/
NC(=O)c1ccc(NC(=O)COC(=O)c2ccc(Br)c(S(=O)(=O)N3CCOCC3)c2)cc1	/	14	/	/	/	/	/	/
